The values that follow come from PubChem BioAssay (NCATS).

Inconclusive results are not listed. Unmarked numbers belong to inactive results. Calls of active or inactive are those of the source. Calls follow the shape of the dose curve; as a rule, active = well fitted curve in the direction sought with a large enough effect; inconclusive = small, poorly fitted or top-dose-only effect, or another doubt; inactive = no such curve, though single readings can be large; an effect the other way counts as inactive or inconclusive.

In assay [1] the target is ATP-dependent 6-phosphofructokinase (Trypanosoma brucei brucei) (UniProt O15648). Kind of assay: qHTS Assay to Find Inhibitors of T. brucei phosphofructokinase: hit validation (AID 492961).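 Also: luminescence reports ADP formed as PFK phosphorylates fructose-6-phosphate with ATP; % is scaled to controls: 0 for no effect and ±100 for the full control effect.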 The essentials:
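In this biochemical qHTS validation, titrated compounds were tested against 1.25 nM PFK with 0.1 mM ATP and 0.5 mM F6P. Percent activity came from controls lacking or containing enzyme.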

Assay [2] can be described thus: qHTS profiling for inhibitors of Plasmodium falciparum proliferation (AID 504749). Also: potency is read from the fitted curve at half-maximal effect.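 As to activity, negative = inhibition: 0% = DMSO vehicle and full inhibition = artemisinin control.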 As to all read-outs here: nearly all actives have a fitted effect of over 60% in size. The note with it: P. falciparum in erythrocytes, SYBR Green DNA, 72 h; for activity, negative = inhibition: at 28.7 µM (top of the series). The method, boiled down: (§1)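 Infected RBCs, 0.3% parasitemia/2.5% Hct final; cpd 72 h, 37 C, 5% CO2; lysis buffer with saponin/triton/SYBR Green I, o/n RT dark; FI 485/535; norm. to artemisinin (0.29 uM) and DMSO.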

In another assay the test system is 3D7. The assay is described as above. The conditions noted are these: P. falciparum in erythrocytes, SYBR Green DNA, 72 h; series mostly up to 28.7 µM. The method, boiled down: as §1
Another assay concerns ATS189. The assay is described as above. The conditions noted are these: P. falciparum in erythrocytes, SYBR Green DNA, 72 h; series mostly up to 28.7 µM. The method, boiled down:
as §1

In a further assay the test system is CP185. Described as above. The note with it: P. falciparum in erythrocytes, SYBR Green DNA, 72 h; series mostly up to 28.7 µM. The essentials: as §1
For the next assay, the system named is CP191. The assay is described as above. The conditions noted are these: P. falciparum in erythrocytes, SYBR Green DNA, 72 h; series mostly up to 28.7 µM. The method, boiled down: as §1
A further assay concerns CP192. The assay is described as above. The conditions noted are these: P. falciparum in erythrocytes, SYBR Green DNA, 72 h; series mostly up to 28.7 µM. The essentials: as §1
A further assay has as its system CP194. The description is as above. The note with it: P. falciparum in erythrocytes, SYBR Green DNA, 72 h; series mostly up to 28.7 µM. The method, boiled down:
as §1

In the next assay the test system is CP211. The description is as above. The conditions noted are these: P. falciparum in erythrocytes, SYBR Green DNA, 72 h; series mostly up to 28.7 µM. The essentials:
as §1

A further assay concerns CP217. The assay is described as above. The note with it: P. falciparum in erythrocytes, SYBR Green DNA, 72 h; series mostly up to 28.7 µM. The method, boiled down: as §1
The subject of another assay is CP238. The description is as above. The conditions noted are these: P. falciparum in erythrocytes, SYBR Green DNA, 72 h; series mostly up to 28.7 µM. The method, boiled down:
as §1

For the next assay, the system named is CP252. Described as above. The conditions noted are these: P. falciparum in erythrocytes, SYBR Green DNA, 72 h; series mostly up to 28.7 µM. The essentials: as §1
Another assay has as its system CP262. The description is as above. The note with it: P. falciparum in erythrocytes, SYBR Green DNA, 72 h; series mostly up to 28.7 µM. The essentials: as §1
Another assay has as its system CP265. Described as above. The conditions noted are these: P. falciparum in erythrocytes, SYBR Green DNA, 72 h; series mostly up to 28.7 µM. The essentials: as §1
In the next assay the test system is CP269. Described as above. The note with it: P. falciparum in erythrocytes, SYBR Green DNA, 72 h; series mostly up to 28.7 µM. The method, boiled down:
as §1

The next assay relates to CP286. The assay is described as above. The conditions noted are these: P. falciparum in erythrocytes, SYBR Green DNA, 72 h; series mostly up to 28.7 µM. The essentials: as §1
For a further assay, the system named is CP329. The assay is described as above. The conditions noted are these: P. falciparum in erythrocytes, SYBR Green DNA, 72 h; series mostly up to 28.7 µM. The essentials: as §1
The next assay concerns Dd2. Described as above. The conditions noted are these: P. falciparum in erythrocytes, SYBR Green DNA, 72 h; series mostly up to 28.7 µM. The essentials: as §1
The test system of a further assay is ECU. The assay is described as above. The conditions noted are these: P. falciparum in erythrocytes, SYBR Green DNA, 72 h; series mostly up to 28.7 µM. The method, boiled down:
as §1

Another assay deals with FAB9. The assay is described as above. The note with it: P. falciparum in erythrocytes, SYBR Green DNA, 72 h; series mostly up to 28.7 µM. The essentials: as §1

Chain of ATP-dependent 6-phosphofructokinase (Trypanosoma brucei brucei) (O15648 whole entry, looked up): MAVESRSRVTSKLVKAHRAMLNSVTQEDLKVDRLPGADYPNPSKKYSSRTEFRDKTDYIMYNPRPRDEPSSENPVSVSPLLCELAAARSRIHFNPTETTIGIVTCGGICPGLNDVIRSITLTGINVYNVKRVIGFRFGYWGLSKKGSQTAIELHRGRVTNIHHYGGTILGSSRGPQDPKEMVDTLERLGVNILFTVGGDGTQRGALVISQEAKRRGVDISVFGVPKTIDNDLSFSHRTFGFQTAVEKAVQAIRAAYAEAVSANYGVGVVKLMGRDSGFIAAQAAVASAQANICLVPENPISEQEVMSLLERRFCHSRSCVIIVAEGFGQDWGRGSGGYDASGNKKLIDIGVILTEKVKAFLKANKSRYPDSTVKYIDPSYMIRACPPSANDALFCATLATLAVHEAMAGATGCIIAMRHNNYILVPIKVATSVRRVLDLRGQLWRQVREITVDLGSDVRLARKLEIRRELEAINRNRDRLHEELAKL

In the case of `CO/N=C(/C(=O)N[C@@H]1C(=O)N2C(C(=O)O)=C(CSC(=O)c3ccco3)CSC12)c1csc(N)n1` (stereo partly drawn), the Potency entry (in assay [1]; with 3D7; in the assay with ATS189; in the assay on CP185; in the assay with CP191; in the assay with CP192) was “inactive” throughout. Also, the Potency result in the assay on CP194, in the assay on CP211, in the assay on CP217, in the assay with CP238, in the assay with CP252 and in the assay with CP262 was “inactive” each time. Also, the Potency entry in the assay with CP265, in the assay on CP269, in the assay with CP286, in the assay with CP329, with Dd2 and in the assay on ECU was “inactive” each time. For the same compound, the Potency entry in the assay on FAB9 is “inactive”. Also, the values for the activity, negative = inhibition in assay [2] (parasite line A) and in [2] (parasite line B) were 2.76% and 0.141%, respectively.

For the compound `CC1(C)CC1C(=O)N/C(=C/CCCCSCC(N)C(=O)O)C(=O)O` (stereo not drawn), the Potency result (in [1]; in the assay on 3D7; in the assay with ATS189; in the assay with CP185; in the assay with CP191; with CP192) was “inactive” in each case. For the same compound, the Potency entry in the assay on CP194, with CP211, in the assay on CP217, in the assay with CP238, with CP252 and with CP262 was “inactive” throughout. The Potency entry with CP265, in the assay on CP269, with CP286, in the assay on CP329, in the assay with Dd2 and in the assay on ECU was “inactive” in each case. Also, in the assay with FAB9, the Potency entry is “inactive”. Also, the activity, negative = inhibition was 9.99% in assay [2] (parasite line A) and -1.88% in assay [2] (parasite line B).

With `CN[C@H](C)CCC=C(C)C`, the Potency entry in assay [1] was “inactive”. For the same compound, the Potency in [2] (parasite line A) is 355 nM (active); in [2] (parasite line B), 141 nM (active); in the assay on 3D7 it was 316 nM (active); in the assay on ATS189, 282 nM (active); in the assay on CP185, 708 nM (active); with CP191 it was 708 nM (active). The Potency in the assay with CP192 is 953 nM (active); with CP194, 675 nM (active); in the assay on CP211, 953 nM (active); in the assay on CP217, 355 nM (active); in the assay on CP238, 355 nM (active); with CP252 it was 355 nM (active). The Potency was 1070 nM (active) in the assay with CP262; 398 nM (active) with CP265; 478 nM (active) with CP269; 398 nM (active) in the assay with CP286; 79.4 nM (active) in the assay on Dd2; 224 nM (active) in the assay on ECU. Besides, the Potency in the assay on FAB9 was 1410 nM (active).

For `C[C@@H]1CCN(C(=O)[C@H](CCCNC(=N)N)NS(=O)(=O)c2cccc3c2NC[C@H](C)C3)[C@@H](C(=O)O)C1`, the Potency result (in [1]; in the assay on 3D7; in the assay with ATS189; in the assay on CP185; in the assay with CP191; with CP192) was “inactive” each time. Further, the Potency entry with CP194, with CP211, in the assay on CP217, in the assay on CP238, with CP252 and in the assay on CP262 was “inactive” in each case. Further, the Potency entry in the assay with CP265, in the assay with CP269, in the assay with CP286, in the assay with CP329, with Dd2 and in the assay on ECU was “inactive” each time. Besides, the Potency entry in the assay on FAB9 was “inactive”. Also, the results for the activity, negative = inhibition in assay [2] (parasite line A) and in [2] (parasite line B) were 3.79% and 10.6%, respectively.

With `C=C[C@@]1(C)C[C@H](OC(=O)CSC(C)(C)CNC(=O)[C@@H](N)C(C)C)[C@@]2(C)C(C)CC[C@@]3(CCC(=O)[C@@H]32)[C@H](C)[C@H]1O` (stereo partly drawn), in assay [1], the Potency entry was “inactive”. The Potency is 3160 nM (active) in assay [2] (parasite line A); 1410 nM (active) in assay [2] (parasite line B); 8910 nM (active) in the assay on 3D7; 11200 nM (active) with ATS189; 1410 nM (active) in the assay on CP185; 3980 nM (active) in the assay with CP191. Moreover, the Potency with CP192 was 3380 nM (active); with CP194 it was 1900 nM (active); in the assay on CP211, 675 nM (active); with CP217, 5620 nM (active); in the assay on CP238, 5010 nM (active); in the assay with CP252, 1260 nM (active). The Potency with CP262 was 239 nM (active); with CP269, 1070 nM (active); in the assay on CP286 it was 447 nM (active); in the assay on CP329, 601 nM (active); in the assay with Dd2 it was 282 nM (active); in the assay on ECU, 4470 nM (active).

For `CC[C@H](C)[C@H]1O[C@]2(CC[C@@H]1C)C[C@@H]1C[C@@H](C/C=C(\C)[C@H](O[C@@H]3C[C@H](OC)[C@H](O[C@@H]4C[C@H](OC)[C@@H](O)[C@H](C)O4)[C@H](C)O3)[C@@H](C)/C=C/C=C3\CO[C@@H]4[C@H](O)C(C)=C[C@@H](C(=O)O1)[C@]34O)O2`, the Potency result in assay [1] is “inactive”. Besides, the Potency is 355 nM (active) in [2] (parasite line A); 794 nM (active) in assay [2] (parasite line B); 1410 nM (active) in the assay on 3D7; 891 nM (active) in the assay with ATS189; 1000 nM (active) with CP185; 794 nM (active) with CP191. Besides, the Potency with CP192 was 1690 nM (active); with CP194, 1350 nM (active); in the assay with CP211, 1350 nM (active); in the assay with CP217, 794 nM (active); in the assay with CP238 it was 1260 nM (active); in the assay with CP252 it was 794 nM (active). For the same compound, the Potency with CP262 was 1200 nM (active); in the assay on CP265, 794 nM (active); in the assay with CP269 it was 1350 nM (active); with CP286, 1260 nM (active); in the assay with CP329, 1350 nM (active); in the assay on Dd2, 2240 nM (active). Moreover, the figures for the Potency with ECU and in the assay on FAB9 were 891 nM (active) and 3160 nM (active), respectively.
